Article PMC11006913

How the values were obtained:
Assay in all cases: PBM; 200 nM protein, PBS
Conditions in all cases: dsDNA, one strand shown
HESX1 [1] = target: HESX1 (Homo sapiens, UniProt Q9UBX0 95-180, R165K)
SHOX [2] = target: SHOX (Homo sapiens, UniProt O15266 103-189)
ALX4 = ALX4 (Homo sapiens, UniProt Q9H161 200-286, Q225E)
HESX1 [3] = target: HESX1 (Homo sapiens, UniProt Q9UBX0 95-180)
ALX3 [4] = target: ALX3 (Homo sapiens, UniProt O95076 139-225, N203Q)
SHOX [5] = target: SHOX (Homo sapiens, UniProt O15266 103-189, R173C)
Chain of SHOX (Homo sapiens, UniProt O15266 103-189, R173C) (O15266 103-189 R173C): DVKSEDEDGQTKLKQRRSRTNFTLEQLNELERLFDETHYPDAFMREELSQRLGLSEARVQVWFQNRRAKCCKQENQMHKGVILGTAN

ALX3 [6] = target: ALX3 (Homo sapiens, UniProt O95076 139-225)
Chain of ALX3 (Homo sapiens, UniProt O95076 139-225) (O95076 139-225): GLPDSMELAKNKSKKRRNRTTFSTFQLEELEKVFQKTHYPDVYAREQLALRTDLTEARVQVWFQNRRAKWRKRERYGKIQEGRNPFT

PROP1 [7] = target: PROP1 (Homo sapiens, UniProt O75360 56-141)
Chain of PROP1 (Homo sapiens, UniProt O75360 56-141) (O75360 56-141): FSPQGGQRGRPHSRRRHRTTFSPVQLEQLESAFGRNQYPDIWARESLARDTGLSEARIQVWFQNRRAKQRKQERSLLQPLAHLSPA

HESX1 [8] = target: HESX1 (Homo sapiens, UniProt Q9UBX0 95-180, R109Q)
Chain of HESX1 (Homo sapiens, UniProt Q9UBX0 95-180, R109Q) (Q9UBX0 95-180 R109Q): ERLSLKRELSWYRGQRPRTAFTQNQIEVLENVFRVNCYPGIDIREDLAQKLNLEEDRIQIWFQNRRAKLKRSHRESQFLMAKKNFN

PROP1 [9] = target: PROP1 (Homo sapiens, UniProt O75360 56-141, R99H)
Chain of PROP1 (Homo sapiens, UniProt O75360 56-141, R99H) (O75360 56-141 R99H): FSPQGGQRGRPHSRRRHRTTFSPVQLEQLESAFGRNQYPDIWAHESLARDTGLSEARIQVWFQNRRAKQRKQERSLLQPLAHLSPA

ALX3 [10] = target: ALX3 (Homo sapiens, UniProt O95076 139-225, L168Q)
Chain of ALX3 (Homo sapiens, UniProt O95076 139-225, L168Q) (O95076 139-225 L168Q): as the sequence (O95076 139-225) above, with L30Q counted along it

HESX1 [11] = target: HESX1 (Homo sapiens, UniProt Q9UBX0 95-180, P111T)
Chain of HESX1 (Homo sapiens, UniProt Q9UBX0 95-180, P111T) (Q9UBX0 95-180 P111T): as the sequence (Q9UBX0 95-180 R109Q) above, with Q15R, P17T counted along it

ALX3 [12] = target: ALX3 (Homo sapiens, UniProt O95076 139-225, L168V)
Chain of ALX3 (Homo sapiens, UniProt O95076 139-225, L168V) (O95076 139-225 L168V): as the sequence (O95076 139-225) above, with L30V counted along it

PROP1 [13] = target: PROP1 (Homo sapiens, UniProt O75360 56-141, F88S)
Chain of PROP1 (Homo sapiens, UniProt O75360 56-141, F88S) (O75360 56-141 F88S): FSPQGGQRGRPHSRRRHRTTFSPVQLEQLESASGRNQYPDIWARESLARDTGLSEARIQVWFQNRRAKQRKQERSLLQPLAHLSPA

HESX1 [14] = target: HESX1 (Homo sapiens, UniProt Q9UBX0 95-180, F115L)
Chain of HESX1 (Homo sapiens, UniProt Q9UBX0 95-180, F115L) (Q9UBX0 95-180 F115L): as the sequence (Q9UBX0 95-180 R109Q) above, with Q15R, F21L counted along it

ALX3 [15] = target: ALX3 (Homo sapiens, UniProt O95076 139-225, N203S)
Chain of ALX3 (Homo sapiens, UniProt O95076 139-225, N203S) (O95076 139-225 N203S): as the sequence (O95076 139-225) above, with N65S counted along it

ALX1 [16] = target: ALX1 (Homo sapiens, UniProt Q15699 118-204, L144V)
Chain of ALX1 (Homo sapiens, UniProt Q15699 118-204, L144V) (Q15699 118-204 L144V): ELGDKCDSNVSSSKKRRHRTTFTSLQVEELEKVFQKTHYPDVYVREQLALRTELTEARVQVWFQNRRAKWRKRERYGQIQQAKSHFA

ALX1 [17] = target: ALX1 (Homo sapiens, UniProt Q15699 118-204, L144R)
Chain of ALX1 (Homo sapiens, UniProt Q15699 118-204, L144R) (Q15699 118-204 L144R): as the sequence (Q15699 118-204 L144V) above, with V27R counted along it

ALX1 [18] = target: ALX1 (Homo sapiens, UniProt Q15699 118-204)
Chain of ALX1 (Homo sapiens, UniProt Q15699 118-204) (Q15699 118-204): as the sequence (Q15699 118-204 L144V) above, with V27L counted along it

MSX2 = MSX2 (Homo sapiens, UniProt P35548 130-214, R199I)
Chain of MSX2 (P35548 130-214 R199I): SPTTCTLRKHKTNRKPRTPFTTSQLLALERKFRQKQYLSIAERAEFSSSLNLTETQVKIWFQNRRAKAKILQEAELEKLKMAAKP

Chain of HESX1 (Homo sapiens, UniProt Q9UBX0 95-180) (Q9UBX0 95-180): as the sequence (Q9UBX0 95-180 R109Q) above, with Q15R counted along it
Chain of ALX3 (Homo sapiens, UniProt O95076 139-225, N203Q) (O95076 139-225 N203Q): as the sequence (O95076 139-225) above, with N65Q counted along it
Chain of SHOX (Homo sapiens, UniProt O15266 103-189) (O15266 103-189): as the sequence (O15266 103-189 R173C) above, with C71R counted along it
Chain of ALX4 (Q9H161 200-286 Q225E): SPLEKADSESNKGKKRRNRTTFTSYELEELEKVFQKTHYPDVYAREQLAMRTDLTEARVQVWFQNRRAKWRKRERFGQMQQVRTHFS
Chain of HESX1 (Homo sapiens, UniProt Q9UBX0 95-180, R165K) (Q9UBX0 95-180 R165K): as the sequence (Q9UBX0 95-180 R109Q) above, with Q15R, R71K counted along it

Sequence	binding signal (HESX1 [1])	binding signal (SHOX [2])	binding signal (ALX4)	binding signal (HESX1 [3])	binding signal (ALX3 [4])	binding signal (SHOX [5])	binding signal (ALX3 [6])	binding signal (PROP1 [7])	binding signal (HESX1 [8])	binding signal (PROP1 [9])	binding signal (ALX3 [10])	binding signal (HESX1 [11])	binding signal (ALX3 [12])	binding signal (PROP1 [13])	binding signal (HESX1 [14])	binding signal (ALX3 [15])	binding signal (ALX1 [16])	binding signal (ALX1 [17])	binding signal (ALX1 [18])	binding signal (MSX2)
AATTAAGG	11.4 upbm affinity estimate (log intensity, higher = more binding, comparable within an allelic series)	11.7 upbm affinity estimate (log intensity, higher = more binding, comparable within an allelic series)	12.8 upbm affinity estimate (log intensity, higher = more binding, comparable within an allelic series)	11.4 upbm affinity estimate (log intensity, higher = more binding, comparable within an allelic series)	8.39 upbm affinity estimate (log intensity, higher = more binding, comparable within an allelic series)	9.49 upbm affinity estimate (log intensity, higher = more binding, comparable within an allelic series)	12.2 upbm affinity estimate (log intensity, higher = more binding, comparable within an allelic series)	11 upbm affinity estimate (log intensity, higher = more binding, comparable within an allelic series)	8.76 upbm affinity estimate (log intensity, higher = more binding, comparable within an allelic series)	10.8 upbm affinity estimate (log intensity, higher = more binding, comparable within an allelic series)	10.4 upbm affinity estimate (log intensity, higher = more binding, comparable within an allelic series)	10.3 upbm affinity estimate (log intensity, higher = more binding, comparable within an allelic series)	9.9 upbm affinity estimate (log intensity, higher = more binding, comparable within an allelic series)	7.57 upbm affinity estimate (log intensity, higher = more binding, comparable within an allelic series)	7.55 upbm affinity estimate (log intensity, higher = more binding, comparable within an allelic series)	8.48 upbm affinity estimate (log intensity, higher = more binding, comparable within an allelic series)				
AATTAGAT	11.3 upbm affinity estimate (log intensity, higher = more binding, comparable within an allelic series)	11.6 upbm affinity estimate (log intensity, higher = more binding, comparable within an allelic series)	12.6 upbm affinity estimate (log intensity, higher = more binding, comparable within an allelic series)	11.4 upbm affinity estimate (log intensity, higher = more binding, comparable within an allelic series)	8.42 upbm affinity estimate (log intensity, higher = more binding, comparable within an allelic series)	9.16 upbm affinity estimate (log intensity, higher = more binding, comparable within an allelic series)	12.4 upbm affinity estimate (log intensity, higher = more binding, comparable within an allelic series)	11.5 upbm affinity estimate (log intensity, higher = more binding, comparable within an allelic series)	8.52 upbm affinity estimate (log intensity, higher = more binding, comparable within an allelic series)	10.9 upbm affinity estimate (log intensity, higher = more binding, comparable within an allelic series)	10.2 upbm affinity estimate (log intensity, higher = more binding, comparable within an allelic series)	10.1 upbm affinity estimate (log intensity, higher = more binding, comparable within an allelic series)	9.67 upbm affinity estimate (log intensity, higher = more binding, comparable within an allelic series)	7.72 upbm affinity estimate (log intensity, higher = more binding, comparable within an allelic series)	7.63 upbm affinity estimate (log intensity, higher = more binding, comparable within an allelic series)	8.49 upbm affinity estimate (log intensity, higher = more binding, comparable within an allelic series)	11.6 upbm affinity estimate (log intensity, higher = more binding, comparable within an allelic series)	11.1 upbm affinity estimate (log intensity, higher = more binding, comparable within an allelic series)	12.2 upbm affinity estimate (log intensity, higher = more binding, comparable within an allelic series)	
CAATTATA	12.8 upbm affinity estimate (log intensity, higher = more binding, comparable within an allelic series)	12.2 upbm affinity estimate (log intensity, higher = more binding, comparable within an allelic series)	13.4 upbm affinity estimate (log intensity, higher = more binding, comparable within an allelic series)	12.8 upbm affinity estimate (log intensity, higher = more binding, comparable within an allelic series)	8.6 upbm affinity estimate (log intensity, higher = more binding, comparable within an allelic series)	9.46 upbm affinity estimate (log intensity, higher = more binding, comparable within an allelic series)	12.5 upbm affinity estimate (log intensity, higher = more binding, comparable within an allelic series)	11.4 upbm affinity estimate (log intensity, higher = more binding, comparable within an allelic series)	8.93 upbm affinity estimate (log intensity, higher = more binding, comparable within an allelic series)	11.5 upbm affinity estimate (log intensity, higher = more binding, comparable within an allelic series)	10.7 upbm affinity estimate (log intensity, higher = more binding, comparable within an allelic series)	11.4 upbm affinity estimate (log intensity, higher = more binding, comparable within an allelic series)	10.2 upbm affinity estimate (log intensity, higher = more binding, comparable within an allelic series)	7.86 upbm affinity estimate (log intensity, higher = more binding, comparable within an allelic series)	8.06 upbm affinity estimate (log intensity, higher = more binding, comparable within an allelic series)	8.66 upbm affinity estimate (log intensity, higher = more binding, comparable within an allelic series)	11.7 upbm affinity estimate (log intensity, higher = more binding, comparable within an allelic series)	11.4 upbm affinity estimate (log intensity, higher = more binding, comparable within an allelic series)	12.3 upbm affinity estimate (log intensity, higher = more binding, comparable within an allelic series)	13.1 upbm affinity estimate (log intensity, higher = more binding, comparable within an allelic series)
AATTATAA	11.6 upbm affinity estimate (log intensity, higher = more binding, comparable within an allelic series)	11.4 upbm affinity estimate (log intensity, higher = more binding, comparable within an allelic series)	13.1 upbm affinity estimate (log intensity, higher = more binding, comparable within an allelic series)	11.7 upbm affinity estimate (log intensity, higher = more binding, comparable within an allelic series)	8.51 upbm affinity estimate (log intensity, higher = more binding, comparable within an allelic series)	9.09 upbm affinity estimate (log intensity, higher = more binding, comparable within an allelic series)	12.4 upbm affinity estimate (log intensity, higher = more binding, comparable within an allelic series)	11 upbm affinity estimate (log intensity, higher = more binding, comparable within an allelic series)	8.29 upbm affinity estimate (log intensity, higher = more binding, comparable within an allelic series)	10.8 upbm affinity estimate (log intensity, higher = more binding, comparable within an allelic series)	10.4 upbm affinity estimate (log intensity, higher = more binding, comparable within an allelic series)	10.4 upbm affinity estimate (log intensity, higher = more binding, comparable within an allelic series)	9.95 upbm affinity estimate (log intensity, higher = more binding, comparable within an allelic series)	7.93 upbm affinity estimate (log intensity, higher = more binding, comparable within an allelic series)	7.89 upbm affinity estimate (log intensity, higher = more binding, comparable within an allelic series)	8.6 upbm affinity estimate (log intensity, higher = more binding, comparable within an allelic series)	11.5 upbm affinity estimate (log intensity, higher = more binding, comparable within an allelic series)	11.2 upbm affinity estimate (log intensity, higher = more binding, comparable within an allelic series)	12.1 upbm affinity estimate (log intensity, higher = more binding, comparable within an allelic series)	12.4 upbm affinity estimate (log intensity, higher = more binding, comparable within an allelic series)
GCCAATTA	13.5 upbm affinity estimate (log intensity, higher = more binding, comparable within an allelic series)	12.5 upbm affinity estimate (log intensity, higher = more binding, comparable within an allelic series)	13.6 upbm affinity estimate (log intensity, higher = more binding, comparable within an allelic series)	13.3 upbm affinity estimate (log intensity, higher = more binding, comparable within an allelic series)	8.33 upbm affinity estimate (log intensity, higher = more binding, comparable within an allelic series)	9.95 upbm affinity estimate (log intensity, higher = more binding, comparable within an allelic series)	12.6 upbm affinity estimate (log intensity, higher = more binding, comparable within an allelic series)	11.6 upbm affinity estimate (log intensity, higher = more binding, comparable within an allelic series)	10.3 upbm affinity estimate (log intensity, higher = more binding, comparable within an allelic series)	11.9 upbm affinity estimate (log intensity, higher = more binding, comparable within an allelic series)	10.9 upbm affinity estimate (log intensity, higher = more binding, comparable within an allelic series)	12.1 upbm affinity estimate (log intensity, higher = more binding, comparable within an allelic series)	10.4 upbm affinity estimate (log intensity, higher = more binding, comparable within an allelic series)	7.64 upbm affinity estimate (log intensity, higher = more binding, comparable within an allelic series)	7.99 upbm affinity estimate (log intensity, higher = more binding, comparable within an allelic series)	8.5 upbm affinity estimate (log intensity, higher = more binding, comparable within an allelic series)	11.9 upbm affinity estimate (log intensity, higher = more binding, comparable within an allelic series)	11.7 upbm affinity estimate (log intensity, higher = more binding, comparable within an allelic series)	12.6 upbm affinity estimate (log intensity, higher = more binding, comparable within an allelic series)	13 upbm affinity estimate (log intensity, higher = more binding, comparable within an allelic series)
CGCAATTA	11.6 upbm affinity estimate (log intensity, higher = more binding, comparable within an allelic series)			11.8 upbm affinity estimate (log intensity, higher = more binding, comparable within an allelic series)					8.21 upbm affinity estimate (log intensity, higher = more binding, comparable within an allelic series)			10.1 upbm affinity estimate (log intensity, higher = more binding, comparable within an allelic series)			7.22 upbm affinity estimate (log intensity, higher = more binding, comparable within an allelic series)					12.6 upbm affinity estimate (log intensity, higher = more binding, comparable within an allelic series)
GCCGTCGC	6.39 upbm affinity estimate (log intensity, higher = more binding, comparable within an allelic series)			6.51 upbm affinity estimate (log intensity, higher = more binding, comparable within an allelic series)					6.58 upbm affinity estimate (log intensity, higher = more binding, comparable within an allelic series)			6.45 upbm affinity estimate (log intensity, higher = more binding, comparable within an allelic series)			6.53 upbm affinity estimate (log intensity, higher = more binding, comparable within an allelic series)					
AAGCTGGC	6.31 upbm affinity estimate (log intensity, higher = more binding, comparable within an allelic series)			6.21 upbm affinity estimate (log intensity, higher = more binding, comparable within an allelic series)					6.45 upbm affinity estimate (log intensity, higher = more binding, comparable within an allelic series)			6.39 upbm affinity estimate (log intensity, higher = more binding, comparable within an allelic series)			6.51 upbm affinity estimate (log intensity, higher = more binding, comparable within an allelic series)					
